KB-V1 cytotox = qHTS assay for MDR1-selective chemotherapeutics: Primary screen using the drug-selected MDR subline cells KB-V1; Potency, µM (titrated, usually from 46.1 µM), actives largely listed as cytotoxic; KB-V1 MDR cells viability, CellTiter-Glo, 72 h; hit rate 3.4% among 400,000; further: potency means the concentration at half of the fitted maximal effect; on the % scale 0 is the no-effect control and ±100 the full control effect; nearly all actives have a fitted effect of over 60% in size
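qHTS viability screen in drug-selected KB-V1 MDR cells: 72 h compound treatment at 37 degrees C, ATP luminescence end point.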
D3 antag = qHTS of D3 Dopamine Receptor Antagonist: qHTS; D(3) dopamine receptor (Homo sapiens), P35462; D3R cells, DiscoveRx beta-arrestin luminescence, antagonist mode; stronger effect = lower value; max response, negative = inhibition, %; hit rate 2.5% among 360,000; in the data active means max response below about -50%; inconclusive means no clear call, values can overlap the other calls; further: on the % scale 0 is the no-effect control and ±100 the full control effect
Target sequence (P35462 whole entry, looked up): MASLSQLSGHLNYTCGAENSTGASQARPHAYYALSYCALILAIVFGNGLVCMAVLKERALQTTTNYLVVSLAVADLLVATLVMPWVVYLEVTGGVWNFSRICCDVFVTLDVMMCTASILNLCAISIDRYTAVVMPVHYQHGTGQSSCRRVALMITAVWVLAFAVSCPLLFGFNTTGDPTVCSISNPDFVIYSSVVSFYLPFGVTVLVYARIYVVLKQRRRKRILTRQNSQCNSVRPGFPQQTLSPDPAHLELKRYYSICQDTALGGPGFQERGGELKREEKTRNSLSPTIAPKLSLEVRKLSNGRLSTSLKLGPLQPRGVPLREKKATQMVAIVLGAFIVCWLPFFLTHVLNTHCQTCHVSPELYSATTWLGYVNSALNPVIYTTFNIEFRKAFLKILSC
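Cells plated overnight at 1500 cells/well, then exposed to library compounds with dopamine controls for 90 minutes at 37 degrees C. DiscoveRx reagent added for 30–60 minutes at room temperature; luminescence read, quantitative HTS format.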
D3 ag = qHTS of D3 Dopamine Receptor Agonist: qHTS; max activation, %; D(3) dopamine receptor (Homo sapiens), P35462; D3R DiscoveRx beta-arrestin cells, luminescence, 90 min; hit rate 0.58% among 410,000; in the data active means max activation above about 30%; further: 0% is about no effect
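Agonist mode: compounds and dopamine controls were applied to plated cells for 90 min at 37 degrees C after an overnight attachment at 1500 cells/well. Luminescent read-out followed 30 - 60 minutes at room temperature with DiscoveRx detection reagent.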
SW480 rereplic = A quantitative high throughput screen for small molecules that induce DNA re-replication in SW480 colon adenocarcinoma cells; SW480 DNA re-replication, Hoechst DNA content imaging, 48 h; Potency, µM (highest dose often 46.1 µM), for the others: at the highest dose re-replication activation, hits mostly activators; hit rate 1.8% among 340,000; AID 624297, 2012; further: potency means the concentration at half of the fitted maximal effect; % of control where 0% means no effect; nearly all actives have a fitted effect of over 55% in size
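Readout is total intensity of Hoechst-stained nuclei, excited at 405 nm and collected at 500-530 nm. Compound treatment lasted 48 hr at 37 C in 5% CO2 before staining.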
MCF10A rereplic = A quantitative high throughput screen for small molecules that induce DNA re-replication in MCF 10a normal breast cells. MCF 10A DNA re-replication, Hoechst nuclear intensity, 48 h. Potency, µM (series often up to 46.1 µM), for the others: at the highest dose activity, positive = re-replication, most hits filed as activators. hit rate 2.9% among 350,000. AID 624296, 2012; further: potency means the concentration at half of the fitted maximal effect; % of control where 0% means no effect; nearly all actives have a fitted effect of over 50% in size
KB-3-1 tox = qHTS assay for MDR1-selective chemotherapeutics: Primary screen using the parental adenocarcinoma cell KB-3-1. KB-3-1 viability, CellTiter-Glo ATP luminescence, 72 h. Potency, µM (doses to about 46.1 µM), most hits filed as cytotoxic. hit rate 1.4% among 400,000. AID 1347075, 2019; further: potency means the concentration at half of the fitted maximal effect; on the % scale 0 is the no-effect control and ±100 the full control effect; nearly all actives have a fitted effect of over 60% in size
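Parental KB-3-1 viability, qHTS format: 72 h compound exposure, 37 °C; CellTiter-Glo; media-only wells and DMSO plates as controls; concentration-effect fits on corrected data.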
An asterisk follows results filed as active; i = inactive; u = inconclusive; x = no result given; ! = repeats disagree; [ ] = another dose, or the depositor's remark. Only some compounds are listed: those with a hit (about 8.9% of all), similar ones and a draw of the others. Unless noted, the call rests on the fitted dose curve; in most records, active means well fitted curve in the direction sought with a large enough effect; inconclusive means small, poorly fitted or top-dose-only effect, or another doubt; inactive means no such curve, though single readings can be large; an effect the other way counts as inactive or inconclusive.

SMILES	KB-V1 cytotox	D3 antag	D3 ag	SW480 rereplic	MCF10A rereplic	KB-3-1 tox
CCN(CC)CCN(Cc1cc2ccc(C)cc2[nH]c1=O)C(=S)Nc1ccccc1C(=O)OC	u	-84*	-19	u	9%	u
CC1CCc2c(c3ccccc3n2C(=O)CCl)C1 (configuration not stated)	u	2	7	6%	18µM*	u
COC(=O)c1ccccc1NC(=O)c1cccc(COc2ccccc2Cl)c1	u	16	1	u	2.6µM*	u
O=C(CCn1c(=O)c2cccn2c2cccnc21)NCc1ccccc1F	x	x	-7	x	x	x
COc1ccc(CCNC(=O)c2c(O)nc3ccccn3c2=O)cc1OC	7.3µM*	x	6	x	x	i
Cc1cc(C)n2nc(SCC3COc4ccccc4O3)nc2n1 (configuration not stated)	23µM*	-19	-2	5%	0%	i
CCn1c(SCC(=O)Nc2nc3ccc(OC)cc3s2)nc2c1c(=O)n(C)c(=O)n2C	2.1µM*	23	23	2%	1%	i
CN(Cc1c(F)cccc1Cl)C(=O)c1cccc(S(=O)(=O)NCc2ccccc2)c1	i	10	2	-5%	14%	i
Nc1nc2c(nnn2C2CC(O)C(CO)O2)c(=O)[nH]1 (configuration not stated)	1.3µM*	0	-10	x	x	2.3µM*
CC(C)N(Cc1nc(-c2ccc(Cl)cc2)no1)C(=O)/C=C/c1ccccc1	16µM*	-9	-33	15%	u	i
COc1cc(C2c3cc4c(cc3OC(N3CCCC3)C2C)OCO4)cc(OC)c1O (configuration not stated)	u	13	8	u	u	u
Cc1cccnc1C(NC(=O)C1CCN(CCOc2ccc(F)cc2)CC1)c1ccc(Cl)cc1 (configuration not stated)	i	0	-22	x	x	i
COc1ccccc1C(=O)Nc1ccc2c(c1)CCCN2C(=O)c1ccccc1	u	18	-4	22%	3%	18µM*
C=CCn1c(SCC(=O)c2cccs2)nc2sc(C)cc2c1=O	7.3µM*	-15	3	0%	u	i
Cc1nc2ccc(NS(=O)(=O)c3ccc(Br)cc3)cc2s1	i	-2	-2	2%	-4%	23µM*
CCCC(=O)OCc1cnc(C)c2oc(=O)c(C(=O)Nc3cccc(C(F)(F)F)c3)cc12	i	x	-2	x	x	i
COc1ccccc1CNC(=O)c1ccc2c(c1)CCN2S(=O)(=O)c1ccc(Cl)cc1	i	x	0	x	x	i
Cc1nn2c(=O)cc(COc3ccc(/C=C(\C#N)C(=O)Nc4ccc(F)cc4)cc3)nc2s1	i	x	78*	x	x	i
CCc1nc2c(OCc3cc(Cl)cc(Cl)c3)cccn2c1N(C)C(=O)c1ccccc1F	u	-29	-8	x	x	i
CC(C)Cn1c2c(c(O)c(C(=O)Nc3nccs3)c1=O)CCCC2	7.3µM*	17	10	u	7%	u
O=C(Cn1cc(C(F)(F)F)ccc1=O)N/N=C/c1ccccc1O	i	14	2	5.8µM*	0%	i
COCCCNCCOc1ccccc1-c1ccccc1	i	-81*	-36	-2%	2%	i
Cc1cc(N2C(=O)C(O)=C(C(=O)c3cc4ccccc4o3)C2c2ccc(OC(C)C)cc2)no1 (configuration not stated)	i	-10	-8	-8%	u	u
O=c1c2ccccc2nnn1CSc1ccc2ccccc2n1	23µM*	-3	6	65%	u	i
S=c1[nH]nc(-c2cccnc2)n1Cc1ccccc1	i	-53*	-7	-9%	0%	i
SMILES	KB-V1 cytotox	D3 antag	D3 ag	SW480 rereplic	MCF10A rereplic	KB-3-1 tox
Cc1ccsc1/C=C(\CC(=O)O)c1nc2ccccc2o1	i	-6	8	-4%	7%	i
Cc1c2c(n3c(nc4ccccc43)c1C#N)N(c1ccccc1)CC2	x	x	x	10%	5%	x
CN1C(=O)C2(c3ccccc31)N(c1cccc(C(F)(F)F)c1)C(=O)CS2(=O)=O (configuration not stated)	u	x	4	x	x	i
CN(CC(=O)Nc1ccc(OC(F)(F)F)cc1)C(=O)/C=C/c1ccco1	i	u	-8	-2%	19%	i
CC1CN(c2ccc([N+](=O)[O-])c(NCCOc3ccccc3)c2)CC(C)N1 (configuration not stated)	u	u	-25	2%	17%	i
CC1(C)CC(NC(=O)c2cc(Cl)ccc2Cl)CC(C)(C)N1	i	-9	1	9.2µM*	2%	i
CCOC(=O)c1[nH]c(C)c(C(=O)NCc2ccc(Cl)cc2)c1C	23µM*	27	-10	4%	u	i
O=S(=O)(c1ccc(Cl)cc1)N1CCN=C1SCc1cccc(Cl)c1	21µM*	5	3	-13%	12%	i
Cn1cc(S(=O)(=O)N2CCCCCC2)cc1C(=O)N1CCN(c2ccccc2F)CC1	i	x	2	x	x	i
O=C(CSc1nnc(-c2ccco2)o1)NC(=O)Cc1ccccc1	i	-15	-6	1%	-4%	i
O=C(c1ccc(Cl)cc1)N1CCC(O)(CSc2ccc(Cl)cc2)CC1	i	u	5	1%	16%	0.0007µM*
Cc1cccnc1C(NC(=O)C1CCN(Cc2ccc3ccccc3n2)CC1)c1ccc(Cl)cc1 (configuration not stated)	i	-68*	-12	x	x	i
COc1cc2cc(CNc3ccccc3)c(=O)n(CC(=O)Nc3ccccc3)c2cc1OC	u	x	2	x	x	i
O=C(NCc1ccc2c(c1)OCO2)C1CC(c2ccc(Cl)c(Cl)c2)=NO1 (configuration not stated)	i	0	-9	0%	2.6µM*	i
NC(=NCCc1ccccc1)NC(=O)c1cc(Cl)ccc1O	u	-6	21	21µM*	u	u

Screens from PubChem.
